# Screening results: PubChem BioAssay, several laboratories
# Sampled rows, rich in hits. Any-hit rate of the full collection: about 4.2%.
# Mac1 fbg inh = CD11b/CD18-fibrinogen binding inhibition. K562 CD11b/CD18 adhesion to fibrinogen, ATPlite luminescence; Mn2+ added to activate the integrin. inhibition, % at 10 µM. hit rate 0.54% among 93,000. AID 1497;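 active = primary inhibition of 50% or more at 10 µM, then 40% or more on retest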
# Target sequence (P05107 whole entry, looked up, other chains not shown): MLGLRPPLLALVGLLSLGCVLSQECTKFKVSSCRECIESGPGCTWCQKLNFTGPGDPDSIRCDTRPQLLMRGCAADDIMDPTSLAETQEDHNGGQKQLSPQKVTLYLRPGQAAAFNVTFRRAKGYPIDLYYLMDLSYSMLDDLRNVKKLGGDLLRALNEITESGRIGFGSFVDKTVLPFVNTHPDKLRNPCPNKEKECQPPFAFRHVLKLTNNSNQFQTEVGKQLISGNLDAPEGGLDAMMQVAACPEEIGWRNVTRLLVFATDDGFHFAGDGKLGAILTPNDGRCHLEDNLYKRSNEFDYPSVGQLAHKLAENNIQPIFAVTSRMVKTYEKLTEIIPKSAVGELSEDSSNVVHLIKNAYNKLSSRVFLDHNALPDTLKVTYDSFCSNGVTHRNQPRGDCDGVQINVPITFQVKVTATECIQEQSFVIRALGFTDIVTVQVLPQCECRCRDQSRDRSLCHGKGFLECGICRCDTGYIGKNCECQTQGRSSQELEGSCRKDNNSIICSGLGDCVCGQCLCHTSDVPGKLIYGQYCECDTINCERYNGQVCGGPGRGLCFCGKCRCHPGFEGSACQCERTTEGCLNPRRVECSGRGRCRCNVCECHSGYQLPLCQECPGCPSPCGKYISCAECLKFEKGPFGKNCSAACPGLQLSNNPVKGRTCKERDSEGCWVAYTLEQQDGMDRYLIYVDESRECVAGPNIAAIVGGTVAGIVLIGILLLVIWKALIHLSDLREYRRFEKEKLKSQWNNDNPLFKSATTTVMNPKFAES
# E coli RNAP = Escherichia coli RNA polymerase inhibition. P0A8V2. E. coli RNA polymerase, fluorescence transcription assay. inhibition, %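 (tested at 10 µM)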. hit rate 0.2% among 62,000; in the data active = inhibition above about 20%
# Cav3 T inh = human Cav3.2 channel inhibition, primary screen | hit rate 4% among 100,000 | O95180 | B-score at 10 µM | Cav3.2-expressing cells, Fluo-4 calcium fluorescence FDSS; hits give low values;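 active = single-dose well whose peak fluorescence ratio is a statistical outlier from its plate by either plate-standardised score or position-corrected B-score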
# Mac1 fbg enh = enhancers of human CD11b/CD18 binding to fibrinogen; P05107+P11215; K562 CD11b/CD18 adhesion to fibrinogen, ATPlite luminescence; activation, % at 10 µM; hit rate 0.07% among 93,000;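 active = 10 µM primary screen giving 50% or more activity, confirmed by 40% or more on retest at that dose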
# PTK2B oligo ant = antagonists of human Pyk2 oligomerization | Q293 cells, Pyk2 FERM NanoBiT luminescence; hits give low values | AID 1347419 | z-score (the deposit names both 25 µM and 10 µM) | hit rate 0.83% among 99,000 | Q14289;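 active = Z-score of -3 or lower, scaled per plate to the spread of control and sample wells; inactive = z-score above -3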;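 note: negative z-score means lost luminescence so less FERM oligomerization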
# A number is an active result; i = inactive; nt = no result given.
SMILES,Mac1 fbg inh,E coli RNAP,Cav3 T inh,Mac1 fbg enh,PTK2B oligo ant
Cn1c(CNc2nc(-c3ccccc3)cs2)nnc1SCC(=O)N1CCc2ccccc21,i,i,-4.6,i,i
O=c1cc(N2CCN(c3ccccc3)CC2)[nH]c(=O)n1Cc1ccc(F)cc1,i,i,-6.1,i,nt
Cc1ccccc1N(C)S(=O)(=O)c1ccc2[nH]cc(C(=O)NCC3CCCO3)c(=O)c2c1 (configuration not stated),i,i,i,i,-3.2
O=C(NCC1CCCO1)C(c1cccs1)N(Cc1cccs1)C(=O)Cn1nnc(-c2cccs2)n1 (configuration not stated),nt,nt,-7.1,nt,i
CCN1C(=O)/C(=C/N2CCc3ccccc32)SC1=S,i,i,i,i,i
Cc1cccc(NC(=S)NN(Cc2ccccc2)c2ccccc2)c1C,i,nt,-4.9,i,i
CN1CC(c2ccccc2)C2(SC(=S)N(Cc3ccco3)C2=O)C12C(=O)Nc1ccccc12 (configuration not stated),i,nt,-4.7,i,i
Cc1ccccc1Cn1cnc2c(cnn2C(C)(C)C)c1=O,i,i,i,i,i
C=CCN(CC=C)c1cnn(-c2nc3ccccc3[nH]2)c(=O)c1Cl,i,nt,i,i,i
CN1C(=O)/C(=C/c2ccc(-c3ccccc3[N+](=O)[O-])o2)SC1=Nc1ccc(Cl)c(C(=O)O)c1,i,nt,nt,i,nt
CC(=O)N=c1sc2cc(C)ccc2n1C,i,i,i,i,i
Cc1ccc(C(=O)NCCSc2ccccc2)cc1S(=O)(=O)Nc1ccccc1,nt,nt,-5.8,nt,i
CCCCN(CCCC)S(=O)(=O)c1ccc(SCC(=O)OCC)c([N+](=O)[O-])c1,i,nt,-3.07,i,i
CC1(C)C(=O)N(OCc2ccccc2)C(C)(C)C(=O)N1OCc1ccccc1,i,nt,nt,i,i
CCCOC(=O)c1ccc(Oc2c(-c3ccc(O)cc3O)n[nH]c2C)cc1,i,i,i,i,i
Cc1nn(Cc2ccccc2)c(Cl)c1C(=O)OCc1nnc(-c2ccccc2)o1,i,i,-5,i,i
CCOC(=O)c1c(NC(=O)Cn2cnc3scc(-c4ccc(C)cc4)c3c2=O)sc(C)c1C,i,nt,nt,i,nt
Cc1ccc(C2C(C(N)=S)=C(N)OC3=C2C(=O)CC(C)(C)C3)cc1 (configuration not stated),i,nt,nt,i,i
Cc1cccc(N2CCN(C(=O)c3ccc(NS(=O)(=O)c4c(C)noc4C)cc3)CC2)c1C,i,i,-7.2,i,i
Cc1nnc(SCc2nc3ccccc3[nH]2)s1,i,i,i,i,i
O=C(CSC(=S)N1CCCCC1)Nc1nc(-c2ccccc2)c(-c2ccccc2)o1,i,nt,-3.95,i,i
Cc1ccc(C)c(S(=O)(=O)NCc2ccc(C(=O)NCc3ccco3)cc2)c1,nt,nt,i,nt,i
Cc1ccc(C)c(NS(=O)(=O)c2cc(C(=O)Nc3cccc(N(C)S(C)(=O)=O)c3)ccc2C)c1,i,nt,-4.4,i,i
CCN(c1ccccc1)S(=O)(=O)c1ccc(NCC2COc3ccccc3O2)nc1 (configuration not stated),i,i,-4.8,i,i
COc1ccc(C(=O)N/N=C/c2ccc3cccc(OCc4ccccc4)c3n2)cc1,i,nt,i,i,-3.99
SMILES,Mac1 fbg inh,E coli RNAP,Cav3 T inh,Mac1 fbg enh,PTK2B oligo ant
O=C(c1cnc(N2CCN(c3ncccn3)CC2)c2ccccc12)N1CCN(c2ccccn2)CC1,i,i,i,i,i
O=C(NCc1ccco1)c1cccc(NC(=O)c2ccccc2)c1,i,i,i,i,i
Cc1ccc(-c2cc(C(F)F)n3ncc(C(=O)N4CCN(c5cccc(C)c5C)CC4)c3n2)cc1,i,nt,i,i,i
CCOC(=O)C1=C(c2cccc(F)c2)NC(=S)NC1C (configuration not stated),i,nt,i,i,i
CN(Cc1ccccc1)C(=O)CN(c1ccc(F)cc1)S(=O)(=O)c1ccc2c(c1)OCCO2,nt,nt,-5,nt,i
O=C1c2ccccc2S(=O)(=O)c2cc(C(=O)N3CCN(C(=O)c4ccccc4)CC3)ccc21,nt,nt,i,nt,nt
C=CCn1c(CCNC(=O)c2cccs2)nnc1SCC(=O)Nc1cccc(F)c1,i,nt,i,i,i
COc1ccc(OC)c(NC(=O)CSc2ccccc2)c1,i,i,i,i,i
O=C(N[C@H](CO)Cc1ccccc1)c1ccco1,nt,nt,i,nt,nt
CSCC[C@H](NC(=O)c1ccc(Cl)c(S(=O)(=O)N2CCCC2)c1)c1nc2ccccc2[nH]1,i,nt,i,i,i
O=C(Cc1c[nH]c2ccccc12)Nc1nc2ccccc2[nH]1,i,i,-6.3,i,i
Cc1cc2oc(=O)cc(CN3CCCCC3)c2cc1C(C)C,i,i,-4.7,i,i
Cc1cccc(NC(=O)Nc2cccc(C#N)c2)n1,i,i,-4.2,i,nt
Cc1ccc(-c2nnn(CC(=O)N(Cc3cccs3)C(C(=O)NC3CCCC3)c3ccncc3)n2)cc1 (configuration not stated),nt,nt,i,nt,i
